Bioassay records (PubChem)
Only a selection was taken, and hits are over-represented in it overall.
APEX1 inh – blocks human APE1 abasic DNA cleavage; Potency, µM (series often up to 65.8 µM), without a hit: at the highest dose activity change, negative = inhibition, most hits filed as inhibitors; AID 2517; 350,000 tested, 0.35% active; P27695; recombinant APE1, TAMRA/BHQ-2 abasic DNA cleavage fluorescence;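 also: plate controls were vehicle for no effect and reference inhibitor for full effect; nearly all actives have a fitted effect of over 55% in size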
Target sequence (P27695 whole entry, looked up): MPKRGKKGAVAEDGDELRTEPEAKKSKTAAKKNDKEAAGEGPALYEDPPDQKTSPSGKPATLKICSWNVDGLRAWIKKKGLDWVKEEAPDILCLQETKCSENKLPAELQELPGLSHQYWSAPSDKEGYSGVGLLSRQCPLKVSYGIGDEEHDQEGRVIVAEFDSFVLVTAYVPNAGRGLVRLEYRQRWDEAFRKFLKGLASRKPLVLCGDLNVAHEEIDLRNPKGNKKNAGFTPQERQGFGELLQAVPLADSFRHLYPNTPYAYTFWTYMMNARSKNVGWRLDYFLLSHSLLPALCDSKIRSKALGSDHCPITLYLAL
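Enzyme (0.75 nM final) and test compound are incubated 15 min at room temperature before adding 50 nM quenched THF abasic-site duplex. Cleavage dequenches TAMRA, followed at 525/598 nm over three reads one minute apart.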
L3MBTL1 inh – inhibitors of human L3MBTL1; AID 485360; AlphaScreen L3MBTL1–H3K9me1 peptide binding; Potency, µM (doses to about 57.1 µM), for inactives: top-dose activity, negative = inhibition, hits mostly inhibitors; 230,000 tested, 0.66% active; Q9Y468; also: nearly all actives have a fitted effect of over 60% in size
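AlphaScreen proximity signal between nickel-chelate acceptor and streptavidin donor beads (final 10 ug/mL) reports binding of 50 nM L3MBTL1 to 75 nM biotin-H3 K9me1 peptide; complex incubated with compounds 30 min at room temperature; cefsulodin titration as control.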
BLM helicase inh – blocks DNA unwinding by human BLM helicase | recombinant BLM DNA unwinding, fluorescence dequenching | Potency, µM (highest dose often 56.1 µM), for the others: at the top dose activity change, negative = inhibition, actives largely listed as inhibitors | 350,000 tested, 0.2% active;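 also: plate controls were vehicle for no effect and no enzyme for full effect; nearly all actives have a fitted effect of over 35% in size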
KDM4E inh – inhibitors of human JMJD2E histone demethylase; B2RXH2; JMJD2E catalytic domain, FDH-coupled NADH fluorescence (FDH is formaldehyde dehydrogenase); Potency, µM (series often up to 57.1 µM), for the others: at the highest dose activity change, negative = inhibition, actives largely listed as inhibitors; 230,000 tested, 1.6% active; active = well fitted inhibition curve with a large enough effect, not every such curve was filed as active; inconclusive = small, poorly fitted or top-dose-only effect, or another doubt; inactive = no such curve, though single readings can be large or run the other way;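 also: 0% = wells with enzyme and -100% = buffer wells without enzyme; nearly all actives have a fitted effect of over 50% in size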
Target sequence (B2RXH2 1-337 limits assumed): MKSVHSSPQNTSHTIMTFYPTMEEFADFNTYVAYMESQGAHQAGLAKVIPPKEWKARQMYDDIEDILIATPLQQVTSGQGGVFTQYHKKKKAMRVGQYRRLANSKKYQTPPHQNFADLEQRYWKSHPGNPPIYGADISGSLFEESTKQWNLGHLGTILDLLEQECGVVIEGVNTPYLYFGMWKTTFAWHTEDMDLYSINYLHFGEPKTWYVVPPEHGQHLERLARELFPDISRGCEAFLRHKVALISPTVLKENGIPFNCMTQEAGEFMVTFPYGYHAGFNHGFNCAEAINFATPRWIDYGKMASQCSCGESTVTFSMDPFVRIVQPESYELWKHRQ
KAT2A inh – GCN5L2 (KAT2A) acetyltransferase inhibition | Q92830 | GCN5L2 HAT assay, ThioGlo1 CoA-SH fluorescence | Potency, µM (top dose mostly 58.9 µM), inactives show at the highest dose activity change, negative = inhibition, actives largely listed as inhibitors | 390,000 tested, 0.21% active
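Preincubate 20nM GCN5L2 with compound 15 min, RT → add 50uM ThioGlo1 + 75uM H3(1-25) + 70uM acetyl-CoA → read fluorescence 0 and 20 min. Primary qHTS; fluorescent artifacts likely.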
RECQ1 helicase – inhibitors of human RECQ1 DNA helicase. RECQ1 DNA unwinding, red fluorescence kinetic read. Potency, µM (series often up to 57.3 µM), inactives show at the top dose activity, negative = inhibition, most hits filed as inhibitors. 240,000 tested, 0.54% active;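 also: plate controls were vehicle for no effect and no enzyme for full effect; nearly all actives have a fitted effect of over 30% in size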
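RECQ1T1 50 nM; forked duplex (20 bp + 30-nt ss tails) 200 nM, ATP 2 mM final; pH 8.0, 2 mM MgCl2, 2.5 ug/ml poly(dI-dC); 15 min compound preincubation; discontinuous kinetic read over 2 h at RT.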
The depositor's hits bear a star; i = inactive; ? = inconclusive; . = no result shown; ! = not confirmed by another sample; [ ] = dose if it differs, or a comment. Unless noted, calls follow the shape of the dose curve; as a rule, active = well fitted curve in the direction sought with a large enough effect; inconclusive = small, poorly fitted or top-dose-only effect, or another doubt; inactive = no such curve, though single readings can be large; an effect the other way counts as inactive or inconclusive. Unless noted, % is scaled to controls: 0 for no effect and ±100 for the full control effect; potency is read from the fitted curve at half-maximal effect.

SMILES	APEX1 inh	L3MBTL1 inh	BLM helicase inh	KDM4E inh	KAT2A inh	RECQ1 helicase
CC(=O)Nc1ccc(S(=O)(=O)Nc2ccc(S(=O)(=O)N3CCCC3)cc2)cc1	0.7%	26.9%[11.4 µM]	-2.9%	-2.0%	-3.0%	6.5%
CCN(C/C=C/C#CC(C)(C)C)Cc1cccc(OCc2cc(-c3ccsc3)cs2)c1	-3.5%	.	-7.2%	.	-21.3%	-24.0%
COc1ccc(C2=Nn3c(nnc3-c3cc(OC)ccc3OC)SC2)cc1	9.0%	.	6.0%	.	.	1.3%
O=C(O)c1ccc2cccnc2n1	-5.4%	.	-12.1%	22.4µM*	-2.8%	15.4%
O=C(COc1cccc2cccnc12)N/N=C/c1ccccc1O	17.8%	4.1%	1.0%	7.94µM*	-13.7%	-7.9%
COC(=O)c1sc(-c2ccccc2)cc1NC(C)=O	-7.0%	29.7%	-2.9%	?	-11.5%	-2.0%
CCc1cc(=O)oc2cc(C)cc(OCC(=O)N[C@@H](CSCc3ccccc3)C(=O)O)c12	8.9%	.	0.9%	.	-4.3%	.
CCOC(=O)C1=C(C)N(c2ccccc2)C(=O)/C1=C\c1ccco1	6.0%	?	-5.9%	4.7%	-8.2%	i
Cc1cccc(NC(=O)CCN2C(=O)c3ccccc3S2(=O)=O)c1C	7.9%	46.6%	-0.9%	.	-0.8%	.
COC(=O)[C@@H](NCc1cccc(CN[C@H](C(=O)OC)c2ccccc2)c1)c1ccccc1	6.9%	1.5%	0.0%	.	-3.5%	.
Cc1ncc(CO)c(/C=N/NC(=S)Nc2ccc(F)cc2)c1O	2.0%	14.1µM*	-1.8%	?	-6.9%	-2.6%
COc1ccccc1NC(=O)N1CCN(c2cc(-c3ccccc3)nc3ncnn23)CC1	-5.5%	6.6%	1.1%	-0.7%	-3.9%	-0.6%
O=C(Nc1nc(-c2ccccc2)cs1)c1cccnc1	2.0%	.	-2.5%	-0.6%	-3.9%	-1.7%
N#CC1=C(N)N(c2ccc(F)cc2)C2=C(C1c1ccc(O)cc1)S(=O)(=O)CC2 (centres undefined)	?	.	-12.5%	20µM*	-21.0%	?
C=C(C)C(=O)NNc1ccccc1	0.1%	8.1%	-3.3%	14.1µM*	-7.6%	-23.8%
CCCC(=O)Nc1ccc(NC(=O)c2ccccc2OC)cn1	3.0%	2.8%	2.3%	8.6%	2.24µM*	i
O=C(CSc1cccc[n+]1[O-])c1cc2ccccc2o1	6.0%	2.1%	5.8%	31.6µM*	-14.5%	-0.6%
Oc1cccc(/C=N/NC(=S)NCCN2CCOCC2)c1O	?	10µM*	-0.6%	25.1µM*	-12.6%	12.6µM*
CCCC(=O)NC(c1ccco1)c1cc([N+](=O)[O-])c2cccnc2c1O (centres undefined)	2.5%	.	-26.2%	28.2µM*	-5.1%	-9.4%
CC(C)Cn1c(N)c(C(=O)COC(=O)c2cc(-c3ccco3)nc3ccccc23)c(=O)n(C)c1=O	11.2µM*	8.91µM*	?	?	?	20µM*
Cn1c(=O)c(C(=O)COC(=O)c2cc(-c3ccco3)nc3ccccc23)c(N)n(Cc2ccccc2)c1=O	?	?	?	?	?	31.6µM*
COc1ccc(O)c(/C=N/Nc2nc(Nc3ccccc3)nc(-n3nc(C)cc3C)n2)c1	-5.7%	?	-19.4%	14.1µM*	-16.5%	-15.7%
CC(C)OC(=O)C(=O)NNc1ccccc1	2.1%	-6.8%	1.2%	-8.6%	-3.9%	1.0%
CCC(=O)NC(c1ccco1)c1cc(Br)c2cccnc2c1O (centres undefined)	6.7%	-22.3%	.	.	-4.4%	.
COc1ccc([C@@H]2CC(=O)c3c(O)cc(O[C@@H]4O[C@H](CO)[C@@H](O)[C@H](O)[C@H]4OC4O[C@@H](C)[C@H](O)[C@@H](O)[C@H]4O)cc3O2)cc1O (some centres undefined)	-5.2%	.	2.9%	.	4.9%	-4.0%
SMILES	APEX1 inh	L3MBTL1 inh	BLM helicase inh	KDM4E inh	KAT2A inh	RECQ1 helicase
N[C@H](C(=O)O)c1cc(O)cc(O)c1	?	.	-1.4%	15.8µM*!	?	?
COC(=O)CCC(=O)OC1(C)C(=O)C2=CN(C(CO)CO)C(c3ccc(OC)cc3)=CC2=C(Br)C1=O (centres undefined)	-3.4%[12.4 µM]	.	-19.4%[12.4 µM]	5.01µM*	-13.3%	9.8%[11.5 µM]
CC1=C(C#N)C(=O)NC(=O)/C1=C\c1ccc(-c2ccc(C)cc2[N+](=O)[O-])o1	?	25.1µM*	-19.4%	?	?	-14.5%
Cc1nc2ccccc2c(=O)n1/N=C/c1ccc(O)c(O)c1O	-18.0%	.	-18.2%	.	-20.5%	.
Cc1ccc(C2Nc3cc(C)c(C)cc3-n3c(-c4ccccc4)c4c(=O)n(C)c(=O)n(C)c4c32)o1 (centres undefined)	.	.	-4.3%	.	1.1%	.
CCCCn1c(C)cc2c(c1=O)[C@H]1O[C@](CCCC)(Cc3cc(OC)c(OC)cc31)O2	-0.5%[12.4 µM]	.	-0.6%[12.4 µM]	.	-2.7%[12.7 µM]	.
Clc1cc(Cl)c(OCC#CI)cc1Cl	.	.	1.7%	.	14.1µM*	.
N[C@]1(C(=O)O)CCc2cc(P(=O)(O)O)ccc21	-14.2%	.	-9.4%	39.8µM*	-19.2%[0.501 µM]	-7.0%
CSC1=N/C(=C\c2ccc(C)s2)C(=O)S1	-5.3%	-12.3%	0.9%	-2.6%	-0.8%	-10.1%
O=C1/C(=C\c2ccc(O)c(O)c2)C(c2ccccc2)=NN1c1ccccc1	?	14.1µM*	?	14.1µM*	0.7%	?
CCNc1nc(NCC)n2c(SCC(=O)Nc3cc(OC)ccc3OC)nnc2n1	-2.3%	-5.0%	.	.	-3.0%	.
Clc1cccc(-c2ccc(CNCc3ccccn3)o2)c1	21.0%	22.4µM*	2.2%	.	-0.2%	.
CCN(CC)c1ccc(/C=N/NC(=O)c2ccco2)c(O)c1	?	-27.4%	-10.1%	14.1µM*	-5.2%	i
S=C(Nc1ccc(Cl)cc1)Nc1cccc2cnccc12	6.0%	-0.3%	-16.8%	14.1µM*	-4.2%	-6.9%
COC(=O)c1c(-c2ccc(C(C)(C)C)cc2)csc1NC(=O)C1C2CCC(O2)C1C(=O)O (centres undefined)	-4.2%	5.8%	0.5%	15.8µM*	?	-3.6%
CC(/C=C/C=C(C)/C=C/C(=O)O)=C\C=C\C=C(C)\C=C\C=C(C)\C=C\C(=O)O	2.51µM*	.	.	.	.	11.2µM*
COc1cc(/C=N/n2c(SC)nnc(C(C)(C)C)c2=O)ccc1O	2.3%	8.3%	-3.0%	4.7%	-2.1%	-13.6%
O=C(NCc1ccco1)c1ccc(S(=O)(=O)N2CCCCC2)cc1	6.3%	2.0%	-1.5%	?	-1.5%	-6.4%
O=C(N[C@H]1C/C=C\C[C@@H](CC(=O)N(CCO)Cc2ccccc2)C(=O)N2CCC[C@@H]2COC1=O)OCC1c2ccccc2-c2ccccc21	10.6µM*	-3.9%	.	.	-7.9%	.
COc1c(Cl)cc(C(=O)NN)cc1Cl	-0.8%	13.5%	-5.2%	55.7%	-10.5%	i
Cc1ccc(C2CC(=O)NC(SCc3ccccc3)=C2C#N)o1 (centres undefined)	3.9%	17.8µM*	-8.0%	5.9%	-5.4%	5.5%
